{
  "source": "PubChem BioAssay AID624111",
  "about": "(Johns Hopkins Ion Channel Center, 2012)",
  "note": "Hit rate of the full screen: of about 4,000 compounds, about 60 (2%) were called active. This is one part of a sample in which actives are shown more often than they occur.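 Rule for the calls: active = duplicate-averaged calcium fluorescence ratio at least three times the standard deviation of buffer wells, a nonspecific response in parental cells; inactive = the rest.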",
  "data": [
    {"test": "calcium flux effects in cells lacking MrgX1 – parental HEK293 cells, Fluo-4 calcium flux, counter-screen for MrgX1 antagonist project, confirmation (AID 624111)", "details": "parental HEK293, Fluo-4 calcium fluorescence, FDSS; at 10 µM", "values": [
      {"smiles": "O=C(CN1CCN(c2ccc(Cl)cc2)CC1)N1CCCC1", "fluorescence ratio F(max-min)/F0": "inactive"},
      {"smiles": "COc1cc(CCC(=O)Nc2ccncc2Cl)cc(OC)c1OC", "fluorescence ratio F(max-min)/F0": "inactive"},
      {"smiles": "Cc1ccc(-c2nn(C(C)(C)C)c3ncnc(N)c23)cc1", "fluorescence ratio F(max-min)/F0": "inactive"},
      {"smiles": "CCOC1CCCCC1NS(=O)(=O)c1ccc(Cl)cc1", "note": "(stereo not given)", "fluorescence ratio F(max-min)/F0": "inactive"},
      {"smiles": "COc1ccc(C2SCCN2S(=O)(=O)c2ccccc2)cc1OC", "note": "(stereo not given)", "fluorescence ratio F(max-min)/F0": "inactive"},
      {"smiles": "CCOc1ccc(NC(=O)CCNC(=O)c2ccc(Br)cc2)cc1", "fluorescence ratio F(max-min)/F0": "inactive"},
      {"smiles": "COC(=O)Cn1c(O)c(N=NC(=O)OC)c2ccccc21", "fluorescence ratio F(max-min)/F0": "inactive"},
      {"smiles": "Cc1ccc(C(=O)COC(=O)CCN2C(=O)C3C4CC(C(Br)C4Br)C3C2=O)cc1", "note": "(stereo not given)", "fluorescence ratio F(max-min)/F0": "inactive"},
      {"smiles": "CCOC(=O)CNC(=O)CSc1nc2cccnc2n1CC", "fluorescence ratio F(max-min)/F0": "inactive"},
      {"smiles": "CC(C)(C)n1c(=O)[nH]c2c(c1=O)CCC2", "fluorescence ratio F(max-min)/F0": "inactive"},
      {"smiles": "CN1C(CC(=O)Nc2ccc(Br)cc2)c2ccccc2CC1(C)C", "note": "(stereo not given)", "fluorescence ratio F(max-min)/F0": "inactive"},
      {"smiles": "Cc1ccc2nc(-c3ccc(NC(=O)c4cccnc4)cc3)oc2c1", "fluorescence ratio F(max-min)/F0": "inactive"},
      {"smiles": "Cc1cc(C)n(CCNC(=O)CC2C(=O)NCCN2Cc2ccc(C)o2)n1", "note": "(stereo not given)", "fluorescence ratio F(max-min)/F0": "inactive"},
      {"smiles": "Cc1ccnc(-n2sc3ccccc3c2=O)n1", "fluorescence ratio F(max-min)/F0": "inactive"},
      {"smiles": "O=C(Nc1ccc(Br)cc1F)C1CC(=O)N(C2CCCCC2)C1", "note": "(stereo not given)", "fluorescence ratio F(max-min)/F0": "inactive"},
      {"smiles": "Cc1cccc(Cn2cnc3c(N)c(C)c(C)cc32)c1", "fluorescence ratio F(max-min)/F0": "inactive"},
      {"smiles": "COCCNC(=O)C1CCN(S(=O)(=O)c2ccc3c(c2)OCCO3)CC1", "fluorescence ratio F(max-min)/F0": "inactive"},
      {"smiles": "O=C(CSc1ncccn1)NC(=O)NCc1ccccc1", "fluorescence ratio F(max-min)/F0": "inactive"},
      {"smiles": "CCS(=O)(=O)c1ccc2c(c1)N(S(=O)(=O)c1ccccc1)CC(C(=O)O)O2", "note": "(stereo not given)", "fluorescence ratio F(max-min)/F0": "inactive"},
      {"smiles": "COC(=O)c1c(NC(=O)CN(c2ccc(C)c(C)c2)S(C)(=O)=O)sc2c1CCCC2", "fluorescence ratio F(max-min)/F0": "inactive"}
    ]}
  ]
}
